Assay outcomes as filed in PubChem.
Pf Dd2 inh: P. falciparum Dd2 growth inhibitors, primary screen, SYBR Green fluorescence, single dose replicates; 94,000 tested, 2.3% active; 72 h; hits give low values; activity change, % at 10 µM; AID 1159554, 2015; in the data active means activity change below about -80%
T cruzi growth: T. cruzi intracellular proliferation inhibitors, primary screen, cell-based, beta-gal Tulahuen parasites, NIH3T3 host, luminescence. inhibition, % at 8.34 µM. 77,000 tested, 5.9% active. T. cruzi beta-gal in NIH3T3, GalScreen luminescence, 90 h;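 active means mean inhibition above about 93%, with at least 55% of replicates each passing it, limit read from the data, passing the limit was not always enough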
C diff HTS: C. difficile growth inhibitors, primary screen, HTS; growth activity, negative = inhibition, % at 16 µg/mL (by protocol); AID 1259249, 2017; Clostridium difficile clinical isolate growth, OD600, 24 h; hits give low values; 86,000 tested, 0.25% active;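 active means mean growth activity at or below -80% and every replicate also at or below -80%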;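 further: 0% = DMSO wells and -100% = levofloxacin 16 µg/mL wells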
* marks the source's active call; other numbers are inactive results; . = no result given. A selection: hits, their analogues and other compounds. The true share with any hit is near 6.7%.

SMILES | Pf Dd2 inh | T cruzi growth | C diff HTS
Cc1ccc(S(=O)(=O)N(C)C[C@@H]2OCCCC[C@@H](C)Oc3ccc(NC(=O)C4CCCCC4)cc3C(=O)N([C@H](C)CO)C[C@@H]2C)cc1 | -89* | 11 | 0
O=C(C[C@@H]1CC[C@@H](NC(=O)C2CCC2)[C@@H](CO)O1)Nc1nccs1 | -6 | 25 | 2
CC(C)NC(=O)N1[C@H](C#N)[C@H](c2ccccc2-c2ccc(F)cc2)[C@@H]1CO | -90* | . | -2
C[C@@H]1CN([C@@H](C)CO)C(=O)c2cc(NC(=O)Nc3ccc(F)cc3)ccc2O[C@@H](C)CCCCO[C@@H]1CN(C)C(=O)Nc1ccc2c(c1)OCO2 | -89* | . | 3
C[C@@H]1CN([C@H](C)CO)C(=O)c2cccc(NC(=O)CCCCCC(=O)Nc3ccccc3N)c2O[C@H]1CN(C)CC1CC1 | -75 | . | -4
C/C=C/c1ccc([C@H]2[C@@H](CO)N3CCCCN(C(=O)NC4CCCC4)C[C@H]23)cc1 | 6 | 49 | 25
C[C@H](CO)N1C[C@H](C)[C@@H](CN(C)S(=O)(=O)c2cccc(F)c2)Oc2ncc(C#CC3CC3)cc2C1=O | -56 | -88 | .
CCCC#Cc1cnc2c(c1)C(=O)N([C@H](C)CO)C[C@@H](C)[C@H](CN(C)C(=O)Nc1cc(F)ccc1F)O2 | -81* | 54 | -11
Cc1ccc(S(=O)(=O)Nc2ccc3c(c2)C(=O)N([C@@H](C)CO)C[C@@H](C)[C@@H](CN(C)S(=O)(=O)c2ccc(F)cc2)O3)cc1 | 8 | 42 | 9
CC(C)NC(=O)Nc1ccc2c(c1)C(=O)N([C@@H](C)CO)C[C@@H](C)[C@@H](CN(C)C(=O)NC1CCCCC1)OCCCC[C@H](C)O2 | -32 | 5 | -3
C[C@@H]1CN([C@H](C)CO)C(=O)c2c(c3ccccc3n2C)-c2ccccc2CO[C@@H]1CN(C)C(=O)[C@H](C)c1ccccc1 | -91* | . | -9
C[C@H](CO)N1C[C@H](C)[C@H](CN(C)Cc2ccc(Cl)c(Cl)c2)Oc2ccc(NC(=O)C3CCCCC3)cc2C1=O | 8 | 98 | 22
Cc1ccccc1-c1cnc2c(c1)C(=O)N([C@@H](C)CO)C[C@H](C)[C@@H](CN(C)C(=O)CC1CC1)O2 | 4 | . | .
C[C@@H]1CN([C@H](C)CO)C(=O)c2cc(NC(=O)C3CCCCC3)ccc2O[C@@H](C)CCCCO[C@@H]1CN(C)CC1CCCCC1 | -38 | 51 | -1
C[C@@H]1CCCCO[C@H](CN(C)Cc2ccc(C(F)(F)F)cc2)[C@H](C)CN([C@@H](C)CO)C(=O)c2cc(NC(=O)c3ccccc3)ccc2O1 | -85* | 67 | 10
O=C(Nc1ccccc1)N1CCCCN2[C@H](C1)[C@H](c1ccc(-c3ccncc3)cc1)[C@@H]2CO | 25 | 63 | 1
CC(=O)N1[C@H](CO)[C@H](c2ccc(C3=CCCC3)cc2)[C@H]1CNC(=O)CN(C)C | 11 | 39 | -2
C/C=C/c1ccc([C@@H]2[C@@H](CO)N3CCCCN(C(=O)Nc4ccccc4F)C[C@H]23)cc1 | -8 | 39 | 0
Cc1ccc(S(=O)(=O)N[C@H]2CC[C@H](CC(=O)NCc3ccc(Cl)c(Cl)c3)O[C@H]2CO)cc1 | 4 | 23 | -1
CO[C@H]1CN(C)C(=O)c2cc(NC(=O)c3ccccc3F)ccc2OC[C@H](C)N(C(=O)c2ccccc2F)C[C@@H]1C | -9 | 13 | .
CO[C@@H]1CN(C)C(=O)c2cc(NC(=O)Nc3ccc(C(F)(F)F)cc3)ccc2OC[C@@H](C)NC[C@@H]1C | -81* | -11 | .
Cc1cccc(-c2ccc([C@@H]3[C@H]4CN(C(=O)NC(C)C)CCCCN4[C@H]3CO)cc2)c1 | 17 | 91 | -11
C[C@@H]1CN([C@@H](C)CO)C(=O)Cc2cc(NS(=O)(=O)c3cccs3)ccc2O[C@@H]1CN(C)Cc1ccc(Oc2ccccc2)cc1 | -17 | 72 | 5
CCC(=O)N1CC2(C1)[C@@H](c1ccccc1)[C@@H](CO)N2Cc1cccc(Cl)c1 | -4 | . | 3
COc1ccc2c3c(n(C)c2c1)[C@H](CO)NCC31CCN(Cc2ccc(Cl)cc2)CC1 | -91* | . | 10
SMILES | Pf Dd2 inh | T cruzi growth | C diff HTS
COc1ccc(CN(C)C[C@H]2OCCCC[C@H](C)Oc3ccc(NC(=O)Nc4cccc5ccccc45)cc3C(=O)N([C@H](C)CO)C[C@@H]2C)cc1 | -44 | 114 | -16
COCC#Cc1ccc([C@@H]2[C@H](CO)N3CCCCN(Cc4cccnc4)C[C@@H]23)cc1 | -9 | 10 | 0
C[C@@H]1CN([C@@H](C)CO)C(=O)c2cccc(NC(=O)Nc3ccc4c(c3)OCO4)c2O[C@@H]1CN(C)C(=O)Nc1ccc2c(c1)OCO2 | -90* | -3 | -4
OC[C@@H]1[C@H](c2ccc(-c3ccc(F)cc3)cc2)[C@H](CNC2CCCC2)N1CCC(F)(F)F | -89* | . | 23
COc1ccc2c3c([nH]c2c1)[C@@H](CO)N(Cc1cccc(F)c1)CC31CCN(CC2CC2)CC1 | -80* | . | 8
C[C@@H]1CCCCO[C@@H](CN(C)Cc2ccc(C(=O)O)cc2)[C@H](C)CN([C@H](C)CO)C(=O)c2cc(NC(=O)Cc3ccccc3)ccc2O1 | -3 | 23 | -6
COc1ccccc1NC(=O)N(C)C[C@@H]1Oc2ncc(C#CC(C)C)cc2C(=O)N([C@@H](C)CO)C[C@H]1C | -82* | 51 | -3
COc1ccc(NC(=O)N2CC(=O)N3[C@@H](CO)[C@H](c4ccc(C#CCC5CCCC5)cc4)[C@@H]3C2)cc1 | -90* | . | -3
COc1ccc(CN(C)C[C@H]2Oc3c(NC(=O)c4ccc(-c5nccs5)cc4)cccc3C(=O)N([C@@H](C)CO)C[C@H]2C)cc1 | -82* | . | 1
C[C@H]1CN([C@@H](C)CO)C(=O)c2cc(C#Cc3cccnc3)cnc2O[C@@H]1CN(C)Cc1ccccc1 | -57 | 91 | .
CN(C)CC(=O)N1[C@H](CO)[C@H](c2ccccc2-c2ccccc2F)[C@@H]1C#N | -4 | . | -4
C[C@H](CO)N1C[C@H](C)[C@H](CN(C)Cc2ccncc2)Oc2c(NS(=O)(=O)c3ccccc3)cccc2C1=O | -4 | 5 | -5
C[C@@H]1CCCCO[C@@H](CN(C)S(=O)(=O)c2ccccc2)[C@H](C)CN([C@H](C)CO)C(=O)c2cc(NC(=O)Nc3ccccc3)ccc2O1 | -78 | 55 | .
C[C@H](CO)N1C[C@H](C)[C@H](CN(C)Cc2ccc(C(=O)Nc3ccccc3N)cc2)Oc2c(NS(=O)(=O)c3ccc(Cl)cc3)cccc2C1=O | -89* | . | 9
CNC[C@H]1OCCCC[C@H](C)Oc2ccc(NC(=O)Nc3ccc4c(c3)OCO4)cc2C(=O)N([C@H](C)CO)C[C@@H]1C | 19 | 41 | 4
CCC(=O)N[C@@H]1CC[C@@H](CCn2cc(C3CC3)nn2)O[C@H]1CO | 13 | . | 0
C[C@H](CO)N1C[C@H](C)[C@@H](CN(C)C(=O)Nc2ccc(C(F)(F)F)cc2)OCCCC[C@H](C)Oc2ccc(NC(=O)Nc3ccc(F)cc3)cc2C1=O | -38 | 119* | 2
C[C@H](CO)N1C[C@H](C)[C@H](CN(C)Cc2ccccn2)Oc2ncc(C#CCC3CCCC3)cc2C1=O | -5 | 65 | -11
N#C[C@@H]1[C@H](c2ccc(-c3ccccc3F)cc2)[C@@H](CO)N1C(=O)c1ccccn1 | -3 | 85 | 6
Cc1noc(C)c1S(=O)(=O)Nc1ccc2c(c1)C(=O)N([C@@H](C)CO)C[C@H](C)[C@H](CN(C)C(=O)Nc1ccc(C(F)(F)F)cc1)OCCCC[C@H](C)O2 | -46 | 66 | 2
COc1cccc(NC(=O)N2C[C@@H](O)COC[C@H]3O[C@H](CC(=O)NCCCN4CCOCC4)CC[C@@H]32)c1 | 14 | . | 7
